About 83,000 compounds went through this panel and 20% of them were active in at least one assay; those are over-represented in the sample as a whole.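 Cell lines were cultured in 96-well plates, exposed to a single compound concentration, and assessed for percent growth 48 hours later.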 Unmarked numbers belong to inactive results. Activity calls are given as the source filed them.
Tested on: MDA-MB-435 melanoma
Experiment: NCI-60 one-dose screen, 48 h (100 = growth as untreated, 0 = no growth, -100 = all killed)
Details: 10 µM unless noted
Experimental: Growth inhibition of the MDA-MB-435 human Melanoma tumor cell line is measured as a screen for anti-cancer activity. Cells are grown in 96 well plates and exposed to the test compound for 48 hours. Compounds are tested at a single concentration, which is 10^-5 M for most compounds. The reported endpoint is percent growth (GI% or GIPRCNT), where numbers from 0 - 100% represent growth inhibition, and numbers from -100% - 0 represent cell death. For example, a value of 40 represents 60% growth inhibition. A value of 0 means no net growth occurred over the course of the experiment. A value of -40 indicates 40% of cells at the beginning of the experiment died by the end of the experiment. A value of -100 means all cells are dead at the end of the experiment.
NCI-60 Human Tumor Cell Lines Screen was performed using the standard one-dose NCI protocol, which is described in more detail at https://dtp.cancer.gov/discovery_development/nci-60/default.htm.
Compounds with GIPRCNT values below 10 were considered active. Activity score was based on GIPRCNT using the following formula: […]
Score is 0 for GIPRCNT values of 100 or above, 50 for GIPRCNT values of 0, and 100 for GIPRCNT values of -100.

| Structure (SMILES) | growth |
| --- | --- |
| CN1CCc2c(sc3ncnc(N/N=C/c4ccc(Cl)c(Cl)c4)c23)C1 | 11.6% |
| Clc1ccc2oc3c(NCCCn4ccnc4)c4ccccc4nc3c2c1 | 26.7% |
| Clc1ccc2c(NCCCn3ccnc3)c3oc4ccc(Cl)cc4c3nc2c1 | 86.2% |
| COc1ccc(/C=N/NC(=O)c2[nH]c3ccc(Br)cc3c2-c2ccccc2)o1 | -16.9% (active) |
| COc1ccc2[nH]cc(-c3cc(N)n4nc(-c5c[nH]c6ccc(OC)cc56)cc4n3)c2c1 | -81.4% (active) |
| Cc1sc2c(c1C)c(=O)nc1c(-c3nc(-c4ccc(F)cc4)no3)n[nH]n12 | 105% |
| CCOC(=O)c1c(Nc2ccccc2)nn2c(N)c(C#N)c(-c3ccc(F)cc3)nc12 | 81.2% |
| CCCCCCNC(=O)Oc1ccc(/C(=C(/C)c2ccccc2)c2ccc(OCCN3CCCCCC3)cc2)cc1 | 49.6% |
| COc1ccc(/C=N/Nc2ccnc3cc(Cl)ccc23)cc1Cl | -84.1% (active) |
| COc1ccc(C(=O)/C=C/c2ccc(OCc3ccc(C)cc3)c(OC)c2)cc1OC | 82.6% |
| O=C(CSc1nnc(-c2ccc3nc(-c4ccc(Cl)cc4)[nH]c3c2)o1)Nc1ccc(C(=O)/C=C/c2ccc(Cl)cc2)cc1 | 99.9% |
| COc1ccc(-c2nn3c(-c4ccccc4F)nnc3s2)cc1 | -4.46% (active) |
| O=C(N/N=C/c1ccc([N+](=O)[O-])o1)c1[nH]c2ccc(Br)cc2c1-c1ccccc1 | -40.8% (active) |
| CO/N=C1\CCc2c(sc(NC(=O)c3cccc(C(F)(F)F)c3)c2C(N)=O)C1 | 49.1% |
| CNC(=O)c1cc(-c2ccc(NC(=O)Nc3ccc(N4CCOCC4)c(C(F)(F)F)c3)cc2)nc2cccnc12 | 72.6% |
| CN(C)c1ccc(-c2c(NC(C)(C)C)nc3c(OCCc4ccccc4)cccn23)cc1 | 24% |
| O=C(NNc1nc2cc(F)ccc2n2c(CN3CC4(COC4)C3)ccc12)c1cnccn1 | 35.2% |
| COc1ccc(NC2=CC(=O)C(C)=C(C)C2=O)cc1 | 7.8% (active) |
| Cc1cccc2sc(/N=C(\N)C(Br)Br)nc12 | 12.3% |
| Cc1cccc(/C=C/c2nn3c(-c4ccco4)nnc3s2)c1 | 95.8% |

| Structure (SMILES) | growth |
| --- | --- |
| NC(=O)c1c(NC(=O)c2ccc(C3CCCCC3)cc2)sc2c1CCC(=O)C2 | 11.9% |
| CS(=O)(=O)c1ccc(-c2nc3ccccn3c2C=Nc2ccc(Cl)cc2)cc1 | 56.7% |
| COc1cc(OC)c(C2C(Cl)C(=O)N2Nc2ncnc3ccccc23)cc1OC (stereo not given) | 96.2% |
| Nc1c(C(=O)Nc2ccc(Cl)cc2)sc2nc(-c3cnccn3)cc(-c3cccs3)c12 | 77.5% |
| Cc1[nH]nc2ncc(C#Cc3cncc(C(=O)Nc4ccc(CN5CCN(C)CC5)c(C(F)(F)F)c4)c3)cc12 | 13.1% |
| C=C1CC[C@H]2[C@@](C)(CCC3OC(c4ccc(OCc5cn(C6CC(OC(C)=O)C(OC(C)=O)C(COC(C)=O)O6)nn5)cc4)OC[C@]32C)[C@@H]1/C=C/C1=CCOC1=O (stereo not given in full) | 85.4% |
| COc1ccc(/C=C2\SC(=Nc3cc(C)on3)NC2=O)cc1 | 104% |
| Cc1nc(-c2cc3ccccc3oc2=O)ccc1C(=O)/C=C/c1ccccn1 | 70.8% |
| COc1ccc(N/N=C/c2c(-c3ccc(S(C)(=O)=O)cc3)nc3ccccn23)cc1 | 34.1% |
| O=C1Nc2ccccc2Oc2ccc(S(=O)(=O)CC3CO3)cc21 (stereo not given) | 46.3% |
| C#C[C@]1(O)CC[C@H]2[C@@H]3CC=C4c5sc(Nc6ccc(Cl)cn6)nc5CC[C@]4(C)[C@H]3CC[C@@]21C | 41.4% |
| Cc1c(NC(=O)CSc2nc3sc4c(c3c(=O)n2-c2ccc(Cl)cc2)CCCC4)c(=O)n(-c2ccccc2)n1C | 88.3% |
| CN(C)CCCOc1c2ccc(Cl)cc2nc2c1oc1ccc(Cl)cc12 | -10.2% (active) |
| Cn1c(SCC(=O)c2cccs2)nc2ccccc2c1=O | 103% |
| Cn1ccnc1C(=O)/C=C/c1ccc(NC(=O)Nc2ccc(F)cc2)cc1 | 35.4% |
| N#Cc1ccc(/C=N/NC(=O)c2[nH]c3ccc(Br)cc3c2-c2ccccc2)s1 | 1.78% (active) |
| O=C(CCN1C(=O)/C(=C/c2ccccc2)SC1=S)N1CCOCC1 | 81.9% |
| O=C(CSc1nc2sc3c(c2c(=O)n1-c1ccc(Cl)cc1)CCCC3)NNC(=O)Nc1cccc(C(F)(F)F)c1 | 24.5% |
| COc1cc2nc(-c3ccc(Cl)cc3)cc(OCCCNCC3CCCO3)c2cc1OC (stereo not given) | 12.4% |
| O=C(Oc1ccc2ccc(=O)oc2c1)c1ccc(Cl)cc1 | 109% |

From PubChem BioAssay (NCI)
